An excerpt weighted towards active compounds, which were near 2.3% of everything screened.
PP1 counter = counter-screen for PP5 inhibitors: inhibitors of human PP1-alpha; purified PP1alpha, OMFP fluorescence; P62136; inhibition, % at 6.7 µM; hit rate 0.9% among 320,000;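 active = inhibition above the mean inhibition of all tested compounds plus 3 SD, computed separately for each screening campaign, cut at about 15% in these data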
ZTA DNA inh = ZTA (EBV) inhibition in EBNA-1 counter-screen; ZTA-DNA binding, fluorescence polarization; inhibition, % at 11 µM; hit rate 0.15% among 320,000; in the data active = inhibition above about 33%
Target sequence (P03206 whole entry, looked up): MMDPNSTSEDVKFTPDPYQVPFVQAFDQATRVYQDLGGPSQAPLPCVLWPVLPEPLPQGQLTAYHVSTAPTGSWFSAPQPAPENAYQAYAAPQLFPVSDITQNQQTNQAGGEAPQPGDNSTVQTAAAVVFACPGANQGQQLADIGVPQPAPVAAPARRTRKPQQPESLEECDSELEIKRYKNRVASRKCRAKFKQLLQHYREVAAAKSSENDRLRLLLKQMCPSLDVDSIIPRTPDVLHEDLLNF
EBNA-1 inh = blocks EBNA-1 binding to DNA | EBNA-1 DNA binding, fluorescence polarization | inhibition, % at 14.8 µM | hit rate 0.34% among 300,000 | AID 1950; in the data active = inhibition above about 28%
MsrA act = bovine methionine sulfoxide reductase A activation. AID 602163. activation, % at 10.6 µM. purified bovine MsrA, absorbance read-out. hit rate 0.3% among 360,000; in the data active = activation above about 7.5%
PP5 inh = PP5 (human) phosphatase inhibition | P53041 | purified PP5c, OMFP substrate fluorescence | inhibition, % at 6.7 µM | hit rate 0.18% among 320,000 | AID 1987;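 active = inhibition above the campaign's mean inhibition across all tested compounds plus 3 SD, cut at about 9.5% in these data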
MsrA inhibitor = bovine MsrA inhibition; hit rate 0.75% among 360,000; inhibition, % at 15.5 µM; purified bovine MsrA, absorbance read-out
MsrA inh confirm = confirmation of bovine MsrA inhibitors; shares compounds with MsrA inhibitor; purified bovine MsrA, absorbance read-out; inhibition, % at 15.5 µM; hit rate 41% among 2,300;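 note: coupled to thioredoxin reductase with NADPH and selenocystamine and DMSO as substrate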
Of the large screens only hits and unclear results are named; the others gave an inactive call (follow-up assays come after a bar, where shown). Cut-off read from the data, not from the text of the source, unless noted: active = inhibition above about 4.5%; inactive = the rest.

COCCNC(=O)CN(Cc1ccc(F)cc1)C(=O)CCC(=O)Nc1nccs1	none
COc1ccc2nc(C)cc(N/N=C/c3cccc(OC)c3O)c2c1	none
CC1(C)OC(=O)C(=NNc2ccccc2C(=O)O)C(=O)O1	MsrA inhibitor 4.9 | MsrA inh confirm inactive
CCC(=O)Nc1nc(NCc2ccccc2OC)n(-c2ccccc2)n1	none
Cc1ccc(S(=O)(=O)NCCN=Cc2ccc(N(C)C)cc2)cc1	MsrA inhibitor 4.9 | MsrA inh confirm inactive
CC[N+](C)(C)CC/C=C1/c2ccccc2Sc2ccc(Cl)cc21	none
O=C(Nc1ccccc1F)C(=Cc1sc(N2CCOCC2)nc1-c1ccccc1)C(=O)Nc1ccccc1F	MsrA inhibitor 4.8 | MsrA inh confirm inactive
COc1ccc(-n2c(O)c(/C=N/Nc3nc(C)cc(C)n3)c3ccccc3c2=O)cc1OC	none
CC(/C=C/c1ccccc1)=N\NC(N)=S	MsrA inhibitor 6.0 | MsrA inh confirm inactive
CCc1ccc(CN(C)C(=O)c2cc(COc3ccc(OC)cc3Cl)on2)nc1	none
O=C(N/N=C/c1ccc[nH]1)c1cccc(Br)c1	MsrA inhibitor 4.7 | MsrA inh confirm inactive
O=C(N/N=C/C(Cl)=C/c1ccccc1)c1ccco1	MsrA inhibitor 8.5 | MsrA inh confirm 6.6
COc1ccc(NC(=O)/C(=C/c2cccs2)NC(=O)c2ccco2)cc1	none
CCOc1ccc(N)c(SSc2cc(OCC)ccc2N)c1	none
Cc1cccc(NC(=O)CSc2ncnc3sc(C)c(C)c23)n1	none (no result: PP1 counter, ZTA DNA inh, EBNA-1 inh, PP5 inh)
CCc1ccccc1N(C(=O)CCC(=O)Nc1cc(C)on1)C(C(=O)NC1CCCC1)c1ccco1 (configuration not stated)	none
Cn1c(SCC(=O)Nc2ccccc2O)nnc1-c1ccco1	none
COc1ccc(/C=N\Nc2ncc(F)c(N3CCOCC3)n2)cc1OC	MsrA inhibitor 4.7 | MsrA inh confirm inactive
NC(=O)CN1C(=O)C(O)(CC(=O)/C=C\C=C\c2ccccc2)c2ccccc21 (configuration not stated)	MsrA inhibitor 5.4 | MsrA inh confirm 5.0
CCc1noc(C)c1C(=O)Nc1nc(-c2ccc(F)cc2)c(C)s1	MsrA inhibitor 9.5 | MsrA inh confirm 8.7
CCOc1ccc(S(=O)(=O)N(C)c2ccc(OCC(=O)Nc3nc4ccccc4s3)cc2)cc1	none
C=CCc1cc(/C=C2/NC(=S)NC2=O)cc(OC)c1O	none
Cc1cccc(-c2nnc(NC(=O)c3ccco3)s2)c1	MsrA inhibitor 4.8 | MsrA inh confirm inactive
Cc1ccc(S(=O)(=O)N2CCN(C(=O)Cn3cnc4c3c(=O)n(C)c(=O)n4C)CC2)cc1C	none (no result: EBNA-1 inh)
COc1cc(/C=C/C(=O)OC(C)C(=O)Nc2c(C)n(C)n(-c3ccccc3)c2=O)ccc1O (configuration not stated)	MsrA inhibitor 5.9 | MsrA inh confirm inactive
CCC(C(=O)OC)n1cnc2scc(-c3ccc(C)c(C)c3)c2c1=O (configuration not stated)	MsrA inhibitor 7.5 | MsrA inh confirm 5.3
CCCN(C(=O)COc1ccc(C(C)=O)cc1OC)C1CCS(=O)(=O)C1 (configuration not stated)	none (no result: EBNA-1 inh)
COc1ccc(/C=C(/NC(=O)c2ccccc2)C(=O)NCc2ccncc2)cc1	none
CCOC(=O)N/N=C/c1ccc(N2CCOCC2)s1	MsrA inhibitor 5.3 | MsrA inh confirm 5.7
CCOC(=O)c1cncc(C#CCO)c1	none
O=[N+]([O-])c1ccc(Cl)c(-c2ccc(/C=N/n3cnnc3)o2)c1	MsrA inhibitor 5.2 | MsrA inh confirm 6.0
CCc1ccc(Nc2c([N+](=O)[O-])c(=O)oc3ccccc23)cc1	none
O=C(NCCNC(=O)c1ccc(-c2cccc(Cl)c2)o1)c1cnccn1	none (no result: PP1 counter, ZTA DNA inh, EBNA-1 inh, PP5 inh)
O=C(NN=Cc1ccc(OC(F)F)cc1)c1ccc(NS(=O)(=O)c2cccs2)cc1	MsrA inhibitor 5.5 (no result: PP1 counter, ZTA DNA inh, EBNA-1 inh, PP5 inh) | MsrA inh confirm inactive
CC(=O)NC12CC3CC(C1)CC(C(=O)N1CCN(c4ncccn4)CC1)(C3)C2	none
CCCN1C(=O)c2n[nH]c(C)c2C1c1ccc2c(c1)OCO2 (configuration not stated)	none (no result: PP1 counter, ZTA DNA inh, EBNA-1 inh, MsrA act, PP5 inh)
NC(=O)CN1C(=O)C(O)(CC(=O)/C=C\c2ccc3c(c2)OCO3)c2ccccc21 (configuration not stated)	MsrA inhibitor 4.8 | MsrA inh confirm inactive
O=C(N/N=C/c1sc(N2CCOCC2)nc1-c1ccccc1)c1ccccc1Cl	none
Cc1ccc(/C=N\NC(=O)/C(=C\Nc2nccc(C)n2)NC(=O)c2ccccc2)cc1	MsrA inhibitor 5.9 | MsrA inh confirm 6.0
